Pin1 inh = blocks the human prolyl isomerase Pin1; Q13526; Pin1 FP peptide displacement, HiFluor488, 10 min; Potency, µM (titrated, usually from 115 µM), inactives show at the highest dose activity, negative = inhibition, most hits filed as inhibitors; 0.009% of 390,000 active; active = well fitted inhibition curve with a large enough effect in the polarisation, with a control signal flat, not every such curve was filed as active; inconclusive = small, poorly fitted or top-dose-only effect, or effect the other way, or a change in a side signal; inactive = no such curve, though single readings can be large or run the other way; the % refers to the polarisation; note: % is set by controls: 0 for no effect and ±100 for the full control effect
Target sequence (Q13526 whole entry, looked up): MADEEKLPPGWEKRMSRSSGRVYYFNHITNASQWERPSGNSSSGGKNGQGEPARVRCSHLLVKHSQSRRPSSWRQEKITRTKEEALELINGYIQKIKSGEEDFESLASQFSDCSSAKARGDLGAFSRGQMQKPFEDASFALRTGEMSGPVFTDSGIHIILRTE
VDR inh = blocks the human vitamin D receptor; VDR-SRC2-3 peptide fluorescence polarization, 2 h; AID 504847; P11473; Potency, µM, for inactives: max response, negative = inhibition, most hits filed as inhibitors; 0.93% of 400,000 active; note: % is set by controls: 0 for no effect and ±100 for the full control effect
Target sequence (P11473 whole entry, looked up): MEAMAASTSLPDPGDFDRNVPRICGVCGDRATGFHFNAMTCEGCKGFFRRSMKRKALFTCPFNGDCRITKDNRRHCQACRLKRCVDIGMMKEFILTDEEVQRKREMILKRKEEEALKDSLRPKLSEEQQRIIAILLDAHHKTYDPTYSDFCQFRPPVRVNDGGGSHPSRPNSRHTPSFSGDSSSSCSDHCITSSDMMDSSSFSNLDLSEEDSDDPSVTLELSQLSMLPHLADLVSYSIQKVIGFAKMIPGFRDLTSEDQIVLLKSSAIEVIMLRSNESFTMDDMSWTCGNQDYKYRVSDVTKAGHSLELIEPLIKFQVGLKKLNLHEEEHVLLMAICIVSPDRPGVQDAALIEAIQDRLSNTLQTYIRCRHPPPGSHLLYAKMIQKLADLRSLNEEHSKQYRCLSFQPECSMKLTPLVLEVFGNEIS
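The screen uses fluorescence polarization to detect compounds that interfere with recruitment of the SRC2-3 coactivator peptide to VDR; plates are read after 2 h at room temperature.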
Tb PFK inh = inhibitors of T. brucei phosphofructokinase | Potency, µM (top dose mostly 57.5 µM), inactives show at the highest dose activity, negative = inhibition, hits mostly inhibitors | O15648 | 0.17% of 330,000 active | T. brucei PFK, ADP-Glo luminescence | AID 485367;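 note: 0% = uninhibited 1x PFK enzyme wells and -100% = no-enzyme wells; nearly all actives have a fitted effect of over 60% in size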
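Luminescent ADP detection (ADP-Glo, two-step: ATP depletion then ADP-to-ATP conversion for luciferase) reported PFK activity after 45 min room-temperature reaction of 1.25 nM enzyme with 0.5 mM F6P and 0.1 mM ATP at pH 8.0.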
PLK1 PBD inh = inhibitors of human PLK1 polo-box domain binding | P53350 | Plk1 PBD binding of FITC phosphopeptide, fluorescence polarization | Potency, µM, inactives show max response, negative = inhibition, hits mostly inhibitors | 2.8% of 360,000 active; note: series mostly up to about 57 µM; % is set by controls: 0 for no effect and ±100 for the full control effect; nearly all actives have a fitted effect of over 65% in size
TDP1 inh = blocks human tyrosyl-DNA phosphodiesterase 1; Potency, µM (titrated, usually from 130 µM), without a hit: at the highest dose activity change, negative = inhibition, most hits filed as inhibitors; AID 485290; 0.28% of 350,000 active; Q9NUW8; recombinant TDP1, AlphaScreen DNA substrate cleavage; note: % is set by controls: 0 for no effect and ±100 for the full control effect; nearly all actives have a fitted effect of over 40% in size
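Tdp1 1 nM final; 15 min RT w/ cpd; substrate 15 nM, 5 min; beads 10 ug/ml, 10 min; AlphaScreen read. Neg ctrl: no enzyme.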
ASM inhibitor = blocks human secretory acid sphingomyelinase; placental ASM, HMU-PC fluorogenic substrate, 60 min; Potency, µM (titrated, usually from 57.5 µM), for the others: top-dose activity change, negative = inhibition, hits mostly inhibitors; 0.006% of 340,000 active
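Human placenta-derived ASM preincubated with compound 10 min at room temperature, then reacted with 9 uM (final) fluorogenic HMU-PC substrate for 60 min at 37 C. Stop solution raises pH to 10; fluorescence read at Ex 386/Em 447 nm.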
Numbers without * were called inactive; ? = inconclusive; / = no result given; [ ] = remark or other dose. The list is not random: actives were taken first. Their share in the collection is about 3.1%. Unless noted, calls come from the whole dose curve; as a rule, active = well fitted curve in the direction sought with a large enough effect; inconclusive = small, poorly fitted or top-dose-only effect, or another doubt; inactive = no such curve, though single readings can be large; an effect the other way counts as inactive or inconclusive. Potency is the fitted concentration of half-maximal effect.

SMILES | Pin1 inh | VDR inh | Tb PFK inh | PLK1 PBD inh | TDP1 inh | ASM inhibitor
CC1=NOC(=O)/C1=C\c1ccc2c(c1)OCO2 | -1.9% | 89.1µM* | 3.9% | 2.38µM* | -6.5% | 1.8%
Cc1cccc(N(C(=O)CNC(=O)c2ccco2)C(C(=O)NC2CCCC2)c2ccncc2)c1 (stereo unspecified) | 3.0% | 8.3% | -1.7% | -5.3% | / | 5.8%
COc1cc(NC(=O)CCNS(=O)(=O)c2cc(Br)cnc2N)cc(OC)c1 | -3.2% | 12.5% | -6.3% | -15.4% | 0.2% | -3.8%
Cc1ccc2c(c1)c1c(c(=O)n(Cc3ccccc3)c(=O)n1Cc1cccc(F)c1)n2C | -0.7% | -9.7% | / | / | 0.0% | /
COc1cccc(CN2CC34CC(c5ccc(C(C)=O)cc5)C(CC3S2(=O)=O)O4)c1 (stereo unspecified) | -5.9% | -23.2% | / | / | 6.2% | /
O=C(CC1N=C2c3ccccc3N=C(SCc3cccc(Cl)c3)N2C1=O)NCCc1ccccc1 (stereo unspecified) | 50.8% | 10.5% | / | / | 1.5% | /
O=C(Cc1nnc(CNC(=O)c2ccccc2)o1)Nc1cc(C(F)(F)F)ccc1Cl | -5.9% | / | / | / | 0.3% | /
CSc1nc2c(=S)[nH]c(=S)[nH]c2s1 | / | / | / | 21.2µM* | / | /
OCCN1CCN(CC(O)COCCOc2ccc(Br)cc2)CC1 (stereo unspecified) | -8.8% | 17.8µM* | 2.0% | 10.6µM* | 2.6% | -2.0%
COCCNC(=O)CN(Cc1ccc2c(c1)OCO2)C(=O)CCC(=O)Nc1nccs1 | -1.0% | ? | -7.6% | 3.36µM* | 1.0% | 2.6%
CN(Cc1ccco1)c1ccnc(-c2cccnc2)n1 | / | 44.7µM* | / | / | / | /
COc1ccc2c(c1)Cc1sc(NC(=O)c3ccccc3)nc1-2 | -3.4% | -19.9% | 3.1% | -17.5% | 7.9% | -1.6%
COc1ccc([C@@H]2CC=C(C(=O)O)[C@H](c3ccc(Br)cc3)N2S(=O)(=O)c2ccccc2C)cc1 | -22.5% | 0.9% | -0.7% | -27.4% | 2.1% | 2.5%
COc1cc(C=CC(=O)c2cc(OC)c(OC)c(OC)c2)cc(OC)c1OC | -0.8% | ? | / | -1.4% | / | 1.5%
COc1ccc(S(=O)(=O)Nc2ccc3c(c2)CCC3)cc1 | 4.7% | 44.7µM* | 5.1% | 3.77µM* | 2.7% | -0.6%
COc1ccc(N(CC(=O)N/N=C/c2ccc3c(c2)OCO3)S(=O)(=O)c2ccc(NC(C)=O)cc2)cc1 | 14.8% | -25.7% | -4.0% | 26.7µM* | 3.4% | -9.8%
C(#Cc1ccccc1)C[N+]1(CC#Cc2ccccc2)CCCCC1 | 4.7% | 15.0% | -1.4% | 26.7µM* | 8.3% | -0.1%
COc1ccc(-c2nnc3n2N=C(c2c(OC)cccc2OC)CS3)cc1OC | 3.8% | / | / | / | 3.8% | /
NNC(=O)c1nn(-c2ccc(Cl)cc2)cc1O | 0.5% | ? | -0.4% | 16.8µM* | 8.6% | 37.1%
c1ccc2nc3c(cc2c1)CCCCC3 | 1.4% | ? | -1.1% | 3.36µM* | 6.5% | -0.1%
CN(CCCNC(=O)C1CCN(S(=O)(=O)c2cccc3nsnc23)CC1)Cc1ccccc1 | -8.9% | 9.4% | -4.7% | -3.5% | 2.0% | -0.4%
COc1ccc(S(=O)(=O)NC(C)CCc2ccccc2)cc1 (stereo unspecified) | 1.8% | ? | 1.0% | 5.32µM* | 0.0% | -1.9%
N#Cc1ccc2sn(-c3ccccc3)c(=O)c2c1 | / | / | / | 2.67µM* | / | /
CCN(CC)CCSC(=O)C(c1ccccc1)c1ccccc1 | / | 25.1µM* | / | / | 5.7% | /
c1ccc(N2CCN(c3nc(-c4ccccn4)nc4ccccc34)CC2)cc1 | -1.6% | -5.3% | 0.0% | 10.6µM* | 11.5% | -5.5%
SMILES | Pin1 inh | VDR inh | Tb PFK inh | PLK1 PBD inh | TDP1 inh | ASM inhibitor
CCOc1ccc(C(=O)Nc2cc(C)ccn2)cc1 | -0.5% | 35.5µM* | -26.7% | 2.99µM* | 2.6% | -2.1%
Cc1cc(C(=O)OCC(=O)Nc2cccc(S(=O)(=O)N3CCOCC3)c2)c(C)o1 | 1.1% | -17.6% | -5.9% | 26.7µM* | 5.6% | -0.7%
Cc1ccccc1Cn1c(SCc2ccc(C(=O)NC(C)c3ccccc3)cc2)nc2ccncc21 (stereo unspecified) | 22.4% | 17.5% | / | / | 12.7% | /
O=C(CSc1nc2sc3c(c2c(=O)n1-c1ccccc1)CCCC3)N/N=C/c1ccccc1C(=O)O | 0.5% | 13.3% | -5.4% | -14.3% | 22.4µM* | -6.8%
C=C1NC(=O)c2cc(CN(C)c3ccc(C(=O)N[C@@H](CCC(=O)O)C(=O)O)s3)ccc2N1 | / | 2.4% | / | / | -4.3% | /
CCOc1ccc(NC(=O)CCC(=O)c2ccc(Br)cc2)cc1 | 1.2% | -29.9% | 4.6% | 21.2µM* | 3.2% | -3.2%
O=C(CNC(=O)c1cccs1)N/N=C/c1c[nH]c2ccccc12 | 2.6% | -2.3% | -2.8% | 18.9µM* | 0.0% | 2.7%
CCOC(=O)c1ccc(NC(=O)c2c(-c3c(F)cccc3Cl)noc2C)cc1 | -7.5% | 12.5% | / | / | / | /
CCN(Cc1ccccc1)c1ccc(/C=N/NS(=O)(=O)c2cccc([N+](=O)[O-])c2)cc1 | -0.4% | -2.6% | -0.1% | ? | 10.7% | -12.4%
CN1C(=O)S/C(=C/c2cccnc2)C1=O | ? | -17.4% | -1.5% | -9.6% | 5.3% | 3.3%
Cc1nn(CC(=O)Nc2cccc(C(F)(F)F)c2)c(=O)c2cccn12 | -0.9% | -29.9% | 3.7% | 26.7µM* | 3.9% | 0.8%
CCOC(=O)c1sc2cccc(F)c2c1S(=O)(=O)N1CCN(c2cccc(Cl)c2)CC1 | 3.4% | -1.0% | / | / | -0.6% | /
Cc1ccc([S+](=O)([O-])Nc2nn3c(=O)c4ccccc4nc3s2)cc1C | 0.3% | / | / | / | / | /
C[C@@H]1C(NC(=O)c2ccccc2)CC2CC1C2(C)C (stereo partly specified) | -12.5% | -0.5% | -0.6% | -11.4% | 10µM* | -0.9%
CCSc1nc2c(c(=O)[nH]c(=O)n2C)n1CC(O)COc1ccc(Cl)cc1 (stereo unspecified) | -5.0% | -12.3% | / | / | 0.4%[12.3 µM] | /
Cc1[nH]n(-c2ccccc2)c(=O)c1C(c1cccc([N+](=O)[O-])c1)c1c(C)[nH]n(-c2ccccc2)c1=O | -1.6% | 56.2µM* | 28.9% | 23.8µM* | 10.6% | -5.8%
S=c1[nH]nc(COc2ccccc2)n1/N=C/c1ccc(Cl)cc1 | -2.3% | ? | -15.2% | 26.7µM* | / | -1.9%
O=c1c2cc([N+](=O)[O-])ccc2sn1-c1ccccc1 | / | / | / | 2.67µM* | / | /

Compound activity: PubChem, National Center for Advancing Translational Sciences (NCATS)
